Results: ChEMBL document CHEMBL3988442, “University of Dundee, Small-Polar-MMV Screening Library” (2021)
Hit rate of the full screen: of about 48,000 compounds, about 13,000 (27%) showed an effect of 50% or more. The list shows a part of the results.

system: Wolbachia pipientis; experiment: Anti-Wolbachia Cell-Based Screen; type: functional; design: scale not given: in the data most compounds retested in dose-response had high values; details: 5 µM

Row | Compound | Percent Effect [%]
1 | CC(C)NC(=O)CC(C)NC(=O)N(C)Cc1cc(Cl)cn1C (stereo not drawn) | -3.888
2 | O=C(NC1CCCN(c2ccccc2Cl)C1)c1c[nH]nn1 (stereo not drawn) | 87
3 | N#Cc1ccc(N2CCCN(CCCn3cncn3)CC2)cc1 | -1.933
4 | OC(CN1CCN(CC(F)F)CC1)c1ccc(Br)cc1 (stereo not drawn) | 2.807
5 | CCN(CC)c1ccc(NS(=O)(=O)c2cnn(C(C)C)c2)cn1 | -6.938
6 | CCCC(O)CN1CCC(=O)N(CC)Cc2cc3c(cc21)OCO3 (stereo not drawn) | 85.4
7 | CCCc1cc(CNC2CCN(c3nc4ccccc4s3)CC2)on1 | 114.2
8 | Cc1nc(-c2ccc(Cl)s2)sc1C(=O)O | 9.091
9 | CCN(CC)C(=O)Nc1cc2c(cc1SC)OCCO2 | 7.32
10 | Cc1nn(C)c(N(C)C)c1CNC(C)COc1ccccc1F (stereo not drawn) | 101.5
11 | CCN1CCc2c(c(COC)nn2C)C1 | -29.06
12 | O=C(c1ccn(-c2ccc(F)cc2)n1)N(CCO)Cc1cccnc1 | 6.446
13 | O=C(CSC1=NS(=O)(=O)c2cc(F)ccc2N1)Nc1ccc(Cl)c(Cl)c1 | 112.6
14 | NC(=O)c1cncc(Oc2cccc(CN3CCCC3)c2Cl)n1 | 9.192
15 | CCN1CC(C(=O)NCc2nc(C3CCCCC3)no2)CC1=O (stereo not drawn) | -30.34
16 | O=C(O)C(F)(F)F.O=C(O)C(F)(F)F.c1csc(CN2CCC3(CC2)CCN(CC2CC2)CC3)n1 | 12.33
17 | CCCN1CCCn2c(nc(CNC(=O)N3CCCC3)cc2=O)C1.O=C(O)C(F)(F)F | 1.555
18 | CCCSc1ccccc1NC(=O)N1CCN(C(=O)c2ccc[nH]2)CC1 | -3.563
19 | CCOCCC(=O)NC(c1noc(C)n1)c1ccccc1F (stereo not drawn) | -21.83
20 | Cc1csc(CN(C)CCCOc2cccc(C#N)c2)n1 | 1.685
21 | Cc1noc(C)c1CN(C)c1ncnc2onc(C)c12 | 10.95
22 | O=C(Nc1c(N2CCCC2)cccc1N1CCCC1)c1cnccn1 | -1.067
23 | CCOc1cncc(NCCc2nnc3ccccn23)n1 | -20.41
24 | COc1cc2c(cc1CNCc1cccnc1OC)OC(C)C2 (stereo not drawn) | 4.577
25 | Cl.Oc1cc(C2CCNCC2)nc(-c2ccsc2)n1 | 186.4

Row | Compound | Percent Effect [%]
26 | CN(C)CCOc1ccc(CNC(=O)c2cccc3[nH]ncc23)cc1 | -2.455
27 | CN(Cc1cnc(N)nc1)C(=O)C1CC(=O)N(Cc2ccncc2)C1 (stereo not drawn) | -0.2602
28 | CCN(C(=O)c1ccc2nnc(C3CCN(CCOC)C3)n2c1)C(C)C.O=C(O)C(F)(F)F (stereo not drawn) | 2.172
29 | Cc1cc(C)n(CCNCc2cc(-c3ccccc3)c[nH]c2=O)n1 | 81.59
30 | CN(C)c1ncccc1CNS(=O)(=O)c1c(F)cccc1F | 108
31 | Cc1c(Cl)cc(C(=O)N(CCO)Cc2nccn2C)cc1Cl | -0.9396
32 | Nc1nc2c(c(N3CCCC(CN4CCCC4=O)C3)n1)CCNCC2 (stereo not drawn) | -1.007
33 | COc1ccc(C(=O)C2CCCN(c3cc(OC)ncn3)C2)c(C)c1 (stereo not drawn) | -87.76
34 | Cc1cc(N(C)Cc2ncc[nH]2)nc(-c2cccnc2)n1 | -8.057
35 | Cc1cc(CNC(=O)COc2ccccc2F)c(C)o1 | 7.15
36 | COCCN1CCC(c2ncc(C(=O)N3CCOCC3)c(C)n2)CC1 | 139.1
37 | CC(Cn1cccn1)NC(=O)NCc1cccnc1 (stereo not drawn) | 125.3
38 | CCOCc1cncc2c1CCN(S(=O)(=O)c1ccc(C)cc1)C2 | 7.269
39 | Cc1cc(C)cc(C(=O)NCCCC2(C3OCCO3)CCOCC2)c1 | 11.75
40 | COc1nn(C)c2c1CCCN(S(=O)(=O)c1ccccc1F)C2 | 9.619
41 | CCC(NC(=O)C1CCN(S(C)(=O)=O)CC1)c1ccc(OC)c(C)c1 (stereo not drawn) | -3.123
42 | O=C(NCCc1cccs1)N1CCC[C@H]1CO | -11.14
43 | COCc1nc(NC(C)c2c(C)n[nH]c2C)c2cnn(C)c2n1 (stereo not drawn) | 8.424
44 | CCCSCC(=O)NCc1cccc(CN(C)CC)c1 | 105
45 | Cc1ccc(C(=O)N2CCC(Oc3ccc(F)cc3F)CC2)c(=O)[nH]1 | -17.81
46 | Cc1cc(C(=O)N(C)Cc2nc(-c3ccccn3)no2)c(C)o1 | -5.968
47 | COc1nc(C)c(C(=O)N2CCN(c3ncccc3C)CC2)s1 | -23.23
48 | O=C(CCn1cc(Cl)cn1)Nc1nncs1 | -12.52
49 | CCc1nnc2n1CCN(C(=O)c1cc3ccc(C)cc3[nH]1)C2 | 95.03
50 | COc1cccc(OC)c1C(C(=O)O)N(C)Cc1c(C)n[nH]c1C (stereo not drawn) | -9.19

Row | Compound | Percent Effect [%]
51 | Cn1cc(C(=O)N2CCCC(Cc3cccc4ncccc34)C2)cn1 (stereo not drawn) | 153.9
52 | COc1ccc(N2CCCN(C(=O)Cc3csc(C)n3)CC2)cc1 | -1.36
53 | CCNC(=O)NC(=O)CSC(C)c1ccccc1F (stereo not drawn) | -4.407
54 | O=S(=O)(NC1=NCN(CCc2cccs2)CN1)c1ccc(F)cc1 | 4.244
55 | CCn1cc(C(=O)NCc2cccnc2N(C)Cc2ccccc2)cn1 | 2.697
56 | Cn1ccc(C(=O)N2CCN(CCc3ccccc3)CC2)cc1=O | -2.355
57 | Cc1n[nH]c(C)c1C1COCCN1C(=O)c1ccccc1 (stereo not drawn) | 5.535
58 | COCC1c2c(cnn2CC2CC2)CCN1Cc1ccsc1.O=C(O)C(F)(F)F.O=C(O)C(F)(F)F (stereo not drawn) | 107.6
59 | O=C(NC1CC1)c1cc2c(s1)CCN2C(=O)C1CC1 | 91.55
60 | CCn1cc(NC(=O)CN2CCC(Oc3ccc(F)cc3)CC2)c(C)n1.Cl | 113.2
61 | COCC1CN(Cc2ccc(OC)cc2)Cc2nn(C)cc21.O=C(O)C(F)(F)F (stereo not drawn) | -23.14
62 | CC[C@@]1(O)CCN(C(=O)c2ccc(SC)cc2)C[C@H]1O | -2.102
63 | Cc1ccc(CN2CCOCC2c2[nH]ncc2C)cn1 (stereo not drawn) | 135.2
64 | Cn1nc(CN2CCCC2)c2c1CN(C(=O)c1ccc[nH]1)CC2 | -10.94
65 | Cc1ccc(NC2CCN(C(=O)COCC(F)(F)F)CC2)nn1 | -5.027
66 | Cc1noc(C)c1CN1C(=O)[C@H]2CC[C@@H]1CN(Cc1ccc(Cl)cc1)C2 | -8.21
67 | CS(=O)(=O)NCC(=O)N1CCCC1c1noc(C2CC2)n1 (stereo not drawn) | -4.288
68 | CCC(C)(C)NC(=O)c1scnc1Cl | 6.107
69 | CC(C)CCCC(C)NC(=O)c1ccc(OCC(N)=O)cc1 (stereo not drawn) | -8.979
70 | CC(NC(=O)Nc1cc(F)cc(F)c1)c1nc[nH]n1 (stereo not drawn) | -15.42
71 | O=C(CCc1ccc(F)cc1)NS(=O)(=O)c1ccc2c(c1)OCCCO2 | 20.72
72 | CC(C)C(=O)NC1CC2(CCN(CC(=O)N(C)C)CC2)c2ccccc21.O=C(O)C(F)(F)F (stereo not drawn) | 105.8
73 | CCSCCNC(=O)c1ccc(S(=O)(=O)N2C[C@@H]3C[C@H]2CN3)cc1 | -8.721
74 | Cc1nn(C)c(C)c1CC(C)NC(=O)NCc1ccn(C(C)C)n1 (stereo not drawn) | 14.28
75 | CCc1ncc(C(=O)N(C)CCc2nc3cc(OC)ccc3[nH]2)cn1 | 4.765

Row | Compound | Percent Effect [%]
76 | CN(C)c1cc(N2CCN(c3ccccn3)CC2)ncn1 | 109.8
77 | COCCN1CCC(CNc2nc3ccccc3o2)CC1 | 8.013
78 | O=C1CC(NS(=O)(=O)c2ccc(Cl)cc2)CN1 (stereo not drawn) | 124.5
79 | CCN(CC)C(CNC(=O)c1c(C)noc1C(C)C)c1ccsc1 (stereo not drawn) | 108.9
80 | CN(C)CCn1c2c(ccc1=O)CC(NC(=O)c1cnccn1)CC2.O=C(O)C(F)(F)F (stereo not drawn) | 97.98
81 | CSCC(=O)N[C@H]1CN(CC2CCOCC2)C[C@@H]1c1ccccc1 | 6.905
82 | CCCN1CC2(CCN(C)CC2)CC1C(=O)NCCn1ccc(C)n1 (stereo not drawn) | 5.137
83 | Cn1nnc2cc(C(=O)N3CCC(Nc4cccnn4)CC3)ccc21 | 108.7
84 | COc1ccc(C(CNS(=O)(=O)c2cn(C)nc2C)N2CCCC2)cc1.Cl (stereo not drawn) | 105.6
85 | CCOC(=O)C1CCN(C(=O)c2cc(F)ccc2-n2cnnn2)CC1 | 122.3
86 | Cc1noc(C)c1CN(C)c1nc(C2CCCC2)nc2c1cnn2C | 118.2
87 | O=C(O)C(F)(F)F.O=C1COC2(COCCN(c3ccccn3)C2)CN1c1cccc(F)c1 (stereo not drawn) | -5.368
88 | N#CC1CCCN(c2nc(-c3ccccc3)nc3c2CCNCC3)C1 (stereo not drawn) | 6.584
89 | O=C(NCc1ccccc1CN1CCC(O)CC1)Nc1ccccn1 | -0.8138
90 | Cc1ccc(-n2ccc3nc(N4CCCC4)ncc3c2=O)cc1C | -4.635
91 | Cc1ncc(CNC(=O)Cc2ccc(Cl)cc2)c(C2CCCN2C)n1 (stereo not drawn) | -6.333
92 | COCC(=O)NCc1cc(=O)n2c(n1)CN(Cc1nccs1)CCC2 | 109.1
93 | CCOCCN(C)C(c1cccnc1)c1ccc(F)cc1F (stereo not drawn) | -0.1699
94 | Cc1cnn(CCNC(C)C(=O)NCCc2cccs2)c1 (stereo not drawn) | 5.747
95 | O=C(c1ccc(C(F)(F)F)cc1)C1CCCN(C(=O)Cn2cnnn2)C1 (stereo not drawn) | -1.796
96 | CC(=O)N1CCCC(c2nccnc2Nc2nc(C)cc(C)n2)C1 (stereo not drawn) | 92.16
97 | Cc1cc(=O)c(C(=O)N(C)Cc2ccc(Cl)c(F)c2)c[nH]1 | 0.1621
98 | CC(C)Cc1nc(COc2ccc(N(C)C(N)=O)cc2)no1 | -36.1
